Compounds without any hit were thinned out: in the full panel of roughly 83,000, 20% have a hit.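 Each cell line was grown in a 96-well plate and treated with one concentration of compound for 48 hours. Values below 10 were considered active.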 Values without a mark were called inactive. The source made the active and inactive calls.
Test system: MDA-MB-468 breast
Assay: NCI-60 one-dose screen, 48 h (100 = growth as untreated, 0 = no growth, -100 = all killed)
Conditions: 10 µM unless noted

Point of comparison: `Cc1cccc(-c2nc(Nc3ccc4ncsc4c3)c3ccccc3n2)n1`, growth 72.3%. Against it:
- O=C1/C(=N/O)CCc2ccccc21 — higher, 109%
- NC[C@@H]1CCN(c2cc3c(cc2F)c(=O)n(N)c(=O)n3Cc2ccc(-c3ccccc3)cc2)C1 — higher, 72.6%
- O=S(=O)(Nc1ccccc1)c1ccc(C2CC3(Cl)C(Cl)=C(Cl)C2(Cl)C3(Cl)Cl)cc1 (stereo not given) — lower, 62.2%
- COc1cc2nc(Cl)nc(Nc3cccc(C4=Nc5c(N)nc(N)nc5NC(c5ccccc5)C4)c3)c2cc1OC (stereo not given) — higher, 96.5%
- O=c1c2ccccc2oc2ccc(OCCCCCN3CCCCCC3)cc12 — lower, 49.8%
- COc1ccc2nc(Cl)c(/C=C3\CC(c4ccccc4)=NN(c4ccccc4)C3=O)cc2c1 — higher, 74.9%
- COc1ccc(-c2nc3sccn3c2-c2cc(-c3cc(OC)c(OC)c(OC)c3)on2)cc1 — higher, 100%
- Cc1cc(Nc2nc(N[C@@H](C)c3ncc(F)cn3)ncc2Cl)n[nH]1 — higher, 100%
- COc1cc2nc(Sc3sc(N)nc3C)n(-c3ccc(Oc4ccccc4)cc3)c(=O)c2cc1OC — higher, 80.2%
- CN(C)c1nc(-c2cccs2)n2nc(-c3ccc(Cl)cc3)cc2n1 — lower, 33.6%
- Cc1onc(-c2ccccc2)c1C(=O)N/N=C/c1cc(Cl)cc(Cl)c1O — lower, 24.7%
- COc1ccc(C2Nc3c(c(C(C)(C)C)nn3-c3ccccc3)C(=O)CS2)cc1 (stereo not given) — higher, 112%
- O=C(C(=O)c1ccc2c(c1)OCO2)c1ccc2c(c1)OCO2 — higher, 96.9%
- O=C(NC(=S)Nc1cccc(NC(=S)NC(=O)c2ccccc2)c1)c1ccccc1 — higher, 98.5%
- O=C(/C=C/c1cccc(O)c1)c1cccc(-n2cc(-c3ccc(Cl)cc3)[nH]c2=O)c1 — lower, 37.6%
- NC(=O)c1ccc(N=C(N)N=C(N)N)cc1 — higher, 84.5%
- COc1cccc(/C=N\Nc2ccc([N+](=O)[O-])cn2)c1O — lower, 26.4%
- CCCCC(CCc1ccccn1)C(=O)c1ccccc1 (stereo not given) — higher, 109%
- COc1cc(C(=O)n2nc(NCCCc3ccccc3)c3cc(N)ccc32)cc(OC)c1OC — higher, 91.4%
- CCOc1cc2c(cc1OCC)C(c1cc(OC)c(O)cc1Cl)NCC2 (stereo not given) — lower, 61.4%
- CC(=O)/C(=C/c1ccc(Br)cc1)C(=O)c1ccccc1 — higher, 92.3%
- O=C(O)c1occ(Cl)c1Cl — higher, 107%
- COc1ccc2nc3cc(Cl)ccc3c(N3CCN(c4ccnc(Nc5ccc(F)cc5)n4)CC3)c2c1 — lower, 63.8%
- CCN1C(=O)N(CC)C2Nn3c(s/c(=C\c4ccccc4F)c3=O)=NC21 (stereo not given) — lower, 28.9%
- O=C1/C(=C/c2ccc([N+](=O)[O-])cc2)SC(=Nc2ccccc2)N1Nc1ccccc1 — higher, 87.8%
- COc1cc2oc(-c3cccc(NC(=O)[C@@H](N)C(C)C)c3)cc(=O)c2c(OC)c1OC — higher, 99.5%
- Cc1cccc(C)c1-c1cc(Cc2ccc(Cl)cc2)c(=O)[nH]n1 — higher, 96.9%
- COc1cccc2cc(N(C)c3nc(C)nc4ccsc34)ccc12 — lower, 20.2%
- Cc1ccc(NC(=O)c2ccc(Nc3ncnc4c3cnn4-c3cccc(F)c3)cc2)cc1 — higher, 96.6%
- CCC(=O)OC1=CN2C(=NC(c3ccc(N)cc3)=CC2c2cc(OC)c(OC)c(OC)c2)S1 (stereo not given) — lower, 25.5%
- O=S(=O)(NCCCNc1nccc(-c2c(-c3cccc(O)c3)nc3occn23)n1)c1ccc(Cl)cc1 — higher, 105%
- COCCOc1cc2ncnc(N3CCN(S(=O)(=O)c4ccccc4Cl)CC3)c2cc1OCCOC — lower, 57.1%

With `COc1cc(CNCCN2C(=O)c3ccc4c5c(ccc(c35)C2=O)C(=O)N(CCNCc2cc(OC)c(OC)c(OC)c2)C4=O)cc(OC)c1OC` the growth was -91.6% (active).
`CC(=O)OC[C@]12CC[C@@H](C(=O)/C=C/c3cccnc3)[C@@H]1[C@H]1CC[C@@H]3[C@@]4(C)CC[C@H](OC(C)=O)C(C)(C)[C@@H]4CC[C@@]3(C)[C@]1(C)CC2` was tested, and the growth was -44% (active).
With `Cn1cc(-c2ccc3cc(-c4ccc(CC(=O)Nc5cc(C(C)(C)C)nn5C)cc4)cnc3c2)cn1` the growth was -6.24% (active).
`C=C1C(=O)O[C@H]2[C@H]1CC/C(COC(=O)c1ccc(C(=O)O)s1)=C\CC[C@@]1(C)O[C@@H]21` was tested, and the growth was -46.7% (active).
`CCSc1ccc2c(c1)N(CCCN1CCN(C)CC1)c1ccccc1S2` was tested, and the growth was -3.41% (active).
In the case of `ClC1=C(Cl)C(Cl)=C(Cl)C1=C/C=C/c1ccccc1`, the growth is reported as -50.3% (active).
For `Cc1nnc(NC(=O)c2nc(S(=O)(=O)Cc3ccc(F)cc3)ncc2Cl)s1`, the growth was -15.1% (active).
